In all, about 69,000 compounds went through this assay and about 950 (1.4%) showed an effect of 50% or more. The entries come from a sample that favours strong results as a whole.
What follows are compounds tested on Mycobacterium tuberculosis (assay: Cornell M. t heat shock assay; note: in the data most compounds retested in dose-response had high values).
Type: functional, organism-based
Parameters: dose or concentration left out as unconfirmed

Row | SMILES | Percent Effect [%]
1 | Cc1noc(C)c1CN1C[C@@H]2COC[C@H](C(=O)N3CCCCO3)[C@@H]2C1.O=C(O)C(F)(F)F | 10.78
2 | CC(C)CC(NC(=O)c1ccco1)c1nc2cccnc2n1C (stereo not given) | -10.38
3 | CC(C)C(=O)N1CCN(Cc2ccccn2)CC2(CC(=O)N(C)C2)C1.O=C(O)C(F)(F)F.O=C(O)C(F)(F)F (stereo not given) | -3.72
4 | CCCNC(=O)CCNc1cncc(-n2nc(C)cc2C)n1 | -16.72
5 | Cc1ccc(C(=O)N2CC[C@@H]3CN(C4CCOCC4)CCO[C@@H]3C2)o1.O=C(O)C(F)(F)F | 5.788
6 | Cc1ccc(N2CCCC3(COCCN(c4ccccn4)C3)C2)nn1.O=C(O)C(F)(F)F (stereo not given) | -19.77
7 | CCn1ncc2c1CCCC2NCc1ccc(C)s1 (stereo not given) | 16.54
8 | CCc1cnc(N2CCC3(CC2)CN(c2cccnc2)C(=O)CO3)nc1.O=C(O)C(F)(F)F | -15.98
9 | CC(C)Cc1cc(NC(=O)c2ccncc2)n(C)n1 | 18.34
10 | CCC(=O)N1CCN(C(=O)Cn2cccn2)CC1 | 62.88
11 | CCC(=O)N1CCC(c2cncc(Oc3cccnc3)n2)CC1 | -19.43
12 | CCn1ncc2c1C(COC)CN(c1ncc(F)cn1)C2.O=C(O)C(F)(F)F.O=C(O)C(F)(F)F (stereo not given) | 55.18
13 | CCC1(CC)Cc2ccccc2-c2nc(NCCCO)[nH]c(=O)c21 | 0.6588
14 | O=C(O)C(F)(F)F.O=C(O)C(F)(F)F.c1cnc(N2CC3(CCN(Cc4cccnc4)C3)C2)nc1 | -26.88
15 | CC(c1cccs1)N(C)Cc1cnc(-c2ccccn2)nc1 (stereo not given) | 106.1
16 | Cc1noc(C)c1CN1CCO[C@H]2CN(Cc3ccc(F)cc3)C[C@H]21.O=C(O)C(F)(F)F.O=C(O)C(F)(F)F | -6.13
17 | COCCNc1nc(C)nc2c1CCN(C[C@H]1CC[C@@H](N)CC1)CC2 | -33.02
18 | Cc1ccc(-n2cccn2)cc1S(=O)(=O)N1C[C@@H]2CC[C@H](C1)N(C)C2 | 23.12
19 | COc1ccc(CN2CCc3c(nc(-c4ccccn4)[nH]c3=O)C2)cc1 | 89.16
20 | O=C(Nc1nc2c(s1)CCC2)NC1CCCC1 | 7.852

Row | SMILES | Percent Effect [%]
21 | COc1ccc(F)c(CN2CCCC3(CCN(C4CCOCC4)C3)C2)c1 (stereo not given) | 99.36
22 | COc1c(CNC2CCCOc3ccc(F)cc32)c(C(C)C)nn1C.Cl (stereo not given) | -10.1
23 | Cc1cc2n(n1)CCN(c1nc(N(C)C)nc3c1CCNC3)C2 | 7.698
24 | CCC(=O)N1CCC2(CC1)C(=O)N(Cc1cccnc1)CCN2C.O=C(O)C(F)(F)F.O=C(O)C(F)(F)F | -1.837
25 | CCO[C@@H]1CC[C@H]2[C@H]1OCCN2CC1CCOCC1.O=C(O)C(F)(F)F | -50.97
26 | CC(C)CN1CCN(C(=O)CCn2cccn2)CC1 | 37.09
27 | O=C(O)C(F)(F)F.c1ccn(Cc2nnc3n2CCCN(Cc2ccoc2)C3)c1 | -15.36
28 | CCn1nc(C)c2nc(C(C)C)nc(NCCc3ccc(O)cc3)c21 | -11.29
29 | Cc1cc(NCc2ccc(CO)cc2)n2nc(C)cc2n1 | 10.67
30 | Cc1ccc(C(=O)N2CCc3ncnc(-c4cnn(C)c4)c3CC2)cn1.O=C(O)C(F)(F)F | -33.4
31 | Fc1ccc(CN2CCOC[C@H](Oc3cccnc3)C2)cc1 | -34.69
32 | CN(Cc1noc(C2CC2)n1)C1CCN(Cc2ccc(F)c(F)c2)C1 (stereo not given) | -5.311
33 | NCC(=O)N1CCC(c2cncc(Oc3cccnc3)n2)CC1 | -6.248
34 | Cc1cnc(NC(=O)c2cccc(CN(C)Cc3ccno3)c2)s1 | 6.699
35 | O=C(CCN1CCN(c2ccc3nncn3n2)CC1)NC1CCCC1 | -7.134
36 | COc1ccc(C)cc1CN1CCn2cccc2C1C (stereo not given) | 86.02
37 | O=C(Cc1ccc(F)cc1)N1CCn2cc(Cn3cccn3)nc2C1.O=C(O)C(F)(F)F | 1.862
38 | CN(C)C(=O)c1ccc2c(c1)N(C)C(CC(=O)NCc1ncc[nH]1)CO2 (stereo not given) | -1.035
39 | CCCn1cc(-c2cc(-c3ccoc3)c(C#N)c(N)n2)c(C)n1 | 75.39
40 | CS(=O)(=O)NC[C@@H]1OC[C@H]2CN(Cc3ccsc3)CC[C@H]21.O=C(O)C(F)(F)F | -25.96

Row | SMILES | Percent Effect [%]
41 | CCc1ccc(CN2CCCn3c(nc(Cn4ccnc4)cc3=O)C2)o1.O=C(O)C(F)(F)F.O=C(O)C(F)(F)F | -19.48
42 | Cn1c(C2CC2)nc2c1CCN(CC(=O)Nc1nncs1)C2 | 13.67
43 | Cc1ccc(C(C)N(C)Cc2nc3c(cnn3C)c(=O)[nH]2)cc1 (stereo not given) | 36.86
44 | CC(=O)N1N=C(c2ccncc2)OC1C(=O)N(C)CCc1ccccc1 (stereo not given) | 106
45 | CCNC(=O)NCc1nn(CCN2CCCC2)c(=O)c2ccccc12 | 41.46
46 | O=C(COCCc1ccccc1)N1CCCC(n2cccn2)C1 (stereo not given) | 11.3
47 | Cc1cc(C)n(-c2cncc(NCCC(=O)NC(C)C)n2)n1 | -1.343
48 | O=C(CCc1ccccc1Br)NS(=O)(=O)c1ccc2c(c1)OCCO2 | 6.065
49 | CC(C)CN1CC[C@H]2OCC[C@@H](C(=O)N3CCCO3)[C@@H]2C1.O=C(O)C(F)(F)F | -22.87
50 | c1ccc(-c2nc3c(c(NCCc4c[nH]cn4)n2)CCNC3)cc1 | 103.9
51 | C=C/C=c1\c(=C/C)oc2c(NCc3ccccc3)nc(CC)nc12 | 75.04
52 | COC(C)(C)Cn1ccnc1-c1cccc(C(C)N(C)C)c1 (stereo not given) | -20.81
53 | Cc1cccc(CN2CCC(Cc3ccccc3F)CC2)n1 | 100.5
54 | O=C(O)C1(Oc2ccc3c(c2)OCO3)CCN(C2CCOCC2)CC1 | -2.757
55 | O=C(O)C(F)(F)F.c1cnc(NCc2nnn3c2CN(Cc2ccco2)CCC3)nc1 | -16.16
56 | COc1ccc(CN(C)C(=O)c2nnc(CN(C)C)o2)cc1 | -15.5
57 | NC1(c2nc(-c3cccs3)cc(=O)[nH]2)CCCC1 | -25.86
58 | CCNc1ncc(C(=O)N2CCOC(CCCc3ccccc3)C2)cn1 (stereo not given) | 13.88
59 | CO[C@@H]1CCN(Cc2ccoc2)[C@H]1Cc1ccccc1.O=C(O)C(F)(F)F | 14.91
60 | Cc1cnn(CC2CN(c3ncnc4ccsc34)CCO2)c1 (stereo not given) | 28.88

Reference: ChEMBL document CHEMBL3988442, “University of Dundee, Small-Polar-MMV Screening Library” (2021)
